Compound activity from PubChem.
IL-1B inflam inh = inflammasome signaling inhibition, IL-1 beta readout. hit rate 4.7% among 360,000. AID 743279. THP-1 LPS/ATP IL-1B secretion, AlphaLISA, 16 h; hits give low values. activity change, % at 57.5 µM; in the data active = activity change below about -50%; inconclusive = mostly about -30% to -49%; also: % is scaled to controls: 0 for no effect and ±100 for the full control effect
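Secreted IL-1B measured by AlphaLISA bead assay after 16 h compound exposure of THP-1 cells; compounds (final up to 57.5 uM) added 1 h before LPS (250 ng/mL) and ATP (1.25 mM) stimulation; lower signal means less secretion.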
TDP1 cell noCPT = qHTS for Inhibitors of human tyrosyl-DNA phosphodiesterase 1 (TDP1): qHTS in cells in absence of CPT; DT40 Tdp1-/- hTDP1 cells, no CPT, ATP luminescence, 48 h; Potency, µM (highest dose often 46.2 µM), for inactives: top-dose activity change, negative = growth inhibition, hits mostly inhibitors; hit rate 15% among 420,000; AID 686978, 2013; also: potency is read from the fitted curve at half-maximal effect; % is scaled to controls: 0 for no effect and ±100 for the full control effect; nearly all actives have a fitted effect of over 55% in size
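Growth of hTDP1-complemented DT40 Tdp1-knockout cells is measured by ATP luminescence after at least 48 hr compound exposure at 37 °C, with DMSO substituting for the 20 nM CPT used in the parallel screen.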
MCF10A rerep = DNA re-replication induction in MCF 10a cells | MCF 10A DNA re-replication, Hoechst nuclear intensity, 48 h | Potency, µM (doses to about 46.1 µM), for the others: top-dose activity, positive = re-replication, hits mostly activators | hit rate 2.9% among 350,000 | AID 624296; also: potency is read from the fitted curve at half-maximal effect; % of control where 0% means no effect; nearly all actives have a fitted effect of over 50% in size
Chronic BCR inh = blocks chronic active B-cell receptor signaling. AID 493014. hit rate 0.05% among 340,000. ABC-DLBCL IkBa-CBG/CBR reporter, luminescence ratio, 4 h. Potency, µM (series often up to 46.1 µM), for the others: at the highest dose activity change, negative = inhibition, hits mostly inhibitors; active = well fitted inhibition curve with a large enough effect in the signal ratio, with a control signal flat, not every such curve was filed as active; inconclusive = small, poorly fitted or top-dose-only effect, or effect the other way, or a change in a side signal; the % refers to the signal ratio;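 also: potency is read from the fitted curve at half-maximal effect; plate controls were basal doxycycline-induced cells for no effect and cells given 10 µM MG132 for full effect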
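TMD8 ABC-DLBCL cells carrying doxycycline-inducible green luciferase fused to IkappaBalpha plus unfused red luciferase were exposed to compounds (up to 46 uM) for 4 hrs at 37C. Activity came from the overlap-corrected green/red luminescence ratio.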
DT40 TDP1 CPT = growth inhibition of DT40 Tdp1-/-;hTDP1 cells with camptothecin (screen for TDP1 inhibitors) | chicken DT40 Tdp1-/-;hTDP1 cells + 20 nM CPT, ATP luminescence, 48 h | Potency, µM (series often up to 46.2 µM), without a hit: top-dose activity change, negative = growth inhibition, usual class: inhibitors | hit rate 12% among 420,000; also: potency is read from the fitted curve at half-maximal effect; % is scaled to controls: 0 for no effect and ±100 for the full control effect; nearly all actives have a fitted effect of over 55% in size
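Cell growth measured by CellTiter-Glo luminescence after a minimum 48 h, 37 C compound exposure with 20 nM CPT in Tdp1-knockout DT40 cells stably expressing hTDP1, seeded 400/well; qHTS titration format.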
SW480 rerep = inducers of DNA re-replication in SW480 colon cancer cells. hit rate 1.8% among 340,000. SW480 DNA re-replication, Hoechst DNA content imaging, 48 h. Potency, µM (doses to about 46.1 µM), without a hit: at the top dose re-replication activation, usual class: activators; also: potency is read from the fitted curve at half-maximal effect; % of control where 0% means no effect; nearly all actives have a fitted effect of over 55% in size
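Quantitative HTS format with DMSO vehicle controls; 48 hr drug incubation at 37 C, then 40 min Hoechst staining and scanning imager measurement at 405 nm excitation.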
* = called active by the depositor; ? = inconclusive; / = no result given; [ ] = remark or other dose. Shown are actives, neighbours in structure and some others; about 19% of the full set was active somewhere. Unless noted, calls follow the shape of the dose curve; as a rule, active = well fitted curve in the direction sought with a large enough effect; inconclusive = small, poorly fitted or top-dose-only effect, or another doubt; inactive = no such curve, though single readings can be large; an effect the other way counts as inactive or inconclusive.

SMILES	IL-1B inflam inh	TDP1 cell noCPT	MCF10A rerep	Chronic BCR inh	DT40 TDP1 CPT	SW480 rerep
COc1ccc(CN(C(=O)Cc2c[nH]c3ccccc23)C(C(=O)NC2CCCCC2)c2ccc(C)o2)cc1 (configuration not stated)	-59*	18µM*	?	?	?	12%
CC(=O)c1cccc(NC(=O)C2Cc3c(-c4cccc(C(N)=O)c4)ccnc3O2)c1 (configuration not stated)	-1	16µM*	/	/	16µM*	/
O=C(OCc1nnc(-c2ccc([N+](=O)[O-])cc2)o1)c1ccc(F)c(S(=O)(=O)N2CCOCC2)c1	21	-12%	-12%	0%	?	-39%
CC(C)(C)NC(=O)C(c1ccncc1)n1c(=O)c(-c2ccccc2)nc2ccccc21 (configuration not stated)	-9	-8%	/	/	-6%	/
C=CCn1c(NCCO)nc2c1c(=O)n(C)c(=O)n2C	32	?	-9%	8%	?	-3%
COc1cc(Cl)c(NC2=CC(=O)C(=O)c3ccccc32)c(OC)c1	?	?	3.3µM*	1%	12µM*	8.2µM*
c1ccc(Nc2nnc(SCc3cccc4ccccc34)s2)cc1	-14	?	17%	8%	?	-2%
O=c1[nH]c(-c2ccccn2)nc(C(F)(F)F)c1Br	48	4.6µM*	18µM*	?	6.5µM*	10µM*
O=C(Nc1ccc2nc(-c3ccco3)c(-c3ccco3)nc2c1)N1CCN(c2ccccn2)CC1	-57*	12µM*	?	?	13µM*	?
Cc1ccc(S(=O)(=O)N(C)C)cc1-n1c(SCC(=O)Nc2ccc(F)cc2)nc2ccccc2c1=O	0	?	-3%	13%	?	-16%
COc1ccc(C(NC(=O)C2CCN(CCOc3ccccc3)CC2)c2ccccn2)cc1 (configuration not stated)	-13	-7%	/	/	14%	/
CCOC(=O)C(C(=O)OCC)C(Nc1ccc(Br)cc1)c1ccccc1 (configuration not stated)	-71*	?	?	?	29µM*	?
CCCNC(=O)c1ccc2nc(-c3ccccc3)c(-c3ccccc3)nc2c1	?	23µM*	?	8%	?	-1%[9.22 µM]
O=C(CSc1nc(O)cc(=O)n1-c1ccc(Cl)c(Cl)c1)Nc1ccc(Cl)cc1Cl	19	-14%	?	2%	1%	3%
Nc1[nH]c(C(=O)c2ccccc2)c(-c2ccccc2Br)c1C(=O)NCCc1ccc(Cl)cc1Cl	-11	?	/	/	?	/
Cc1cc(C(=O)CSc2nnc(-c3ccco3)o2)c(C)n1CC1COc2ccccc2O1 (configuration not stated)	?	21µM*	?	5%	16µM*	1%
Fc1ccc(-c2c[nH]c(=S)n2Cc2ccccc2)cc1	?	?	?	-9%	21µM*	-21%
NS(=O)(=O)c1cccc(NC(=O)c2cccc3c(Br)cccc23)c1	4	4%	?	-4%	-4%	-3%
CC(C)(C)c1cnnn1-c1ccc(/C=N/Nc2ccc([N+](=O)[O-])cc2)cc1	-14	13µM*	?	7%	18µM*	18µM*
Cc1cccc(OCc2nnc(SCC(=O)N(C(C)C)C(C)C)n2Cc2ccco2)c1C	0	?	?	?	?	21µM*
Cc1cccn2c(=O)c3cc(C(=O)NC4CCCC4)c(=N)n(C4CCCCC4)c3nc12	21	?	25%	3%	-14%	3.3µM*
Oc1ccccc1-c1cc(-c2ccccc2Cl)[nH]n1	?	?	?	/	-30%	-2%
Cc1ccc2c(=O)cc(C(=O)Nc3c(C(=O)c4ccccc4)oc4ccccc34)oc2c1C	/	-11%	/	/	-9%	/
